Measurements taken from the supplement of paper PMC5662767.
Counter-ions that a name gives are not always drawn.

Tested on: Drosophila S2 cl14 SmoIP sensor cells
Experiment: normalized SmoIP GFP fluorescence (untreated unstimulated = 0%, untreated Hh-stimulated = 100%); higher = more Smo activation sensor fluorescence
Details: compound concentration: 2 uM, 24 h
[1] = stimulation: Hh conditioned medium (+Hh)
[2] = stimulation: mock conditioned medium (-Hh)
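Further: flow cytometry read-out as median GFP intensity of gated cells, compounds added 30 min before Hh-conditioned or mock medium, mock-treated cells serving as unstimulated baseline.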

Compound	normalized SmoIP GFP fluorescence [1]	normalized SmoIP GFP fluorescence [2]
Cc1cc(C#N)cc(C)c1Oc1nc(Nc2ccc(C#N)cc2)nc(N)c1Br [etravirine-tmc125]	93.3%	-0.264%
Cc1cc(CN2CCN(c3c(Br)cnc4nc(-c5ccc(N6CCN(C)CC6)cc5)[nH]c34)CC2)no1	123%	20.5%
Cc1cc(Cn2cnc3c2CC(C(=O)O)N(C(=O)C(c2ccccc2)c2ccccc2)C3)ccc1N(C)C (stereo unspecified)	109%	-4.13%
O=S(=O)(NCCNC/C=C/c1ccc(Br)cc1)c1cccc2cnccc12 [H-89-dihydrochloride]	105%	5.45%
Cn1cc(/C=C2\C(=O)Nc3cccnc32)c2ccccc21	158%	60.2%
COc1cc(Nc2ncc3c(n2)-c2ccc(Cl)cc2C(c2c(F)cccc2OC)=NC3)ccc1C(=O)O	89.5%	83%
OCCOCCN1CCN(C2=Nc3ccccc3Sc3ccccc32)CC1 [Quetiapine-fumarate(Seroquel)]	106%	-9.58%
CCOC(=O)C1=C(N)Oc2ccc(Br)cc2C1C(C#N)C(=O)OCC (stereo unspecified)	97.9%	1.03%
O=C(O)CCCc1ccccc1 [sodium-phenylbutyrate]	112%	-2.93%
CC(=O)Nc1cccc2c1c(Sc1ccc(Cl)cc1)c(C)n2CC(=O)O	114%	-3.05%
Cc1ccc(N(CC2=NCCN2)c2cccc(O)c2)cc1 [phentolamine-mesilate]	128%	-15.3%
O=c1n(CCCN2CCN(c3cccc(Cl)c3)CC2)nc2ccccn12 [trazodone-hydrochloride-desyrel]	172%	-8.23%
CC(C)[C@H](O)C(=O)N[C@@H](C)C(=O)N[C@@H]1C(=O)N(C)CCc2ccccc21	98.8%	13.8%
CCCNC(=O)Nc1ccc(Oc2ncnc3cc(OC)c(OC)cc23)cc1Cl	105%	-6.51%
Cc1nnc(C(=O)NC(C)(C)c2nc(C(=O)NCc3ccc(F)cc3)c(O)c(=O)n2C)o1 [Raltegravir-(MK-0518)]	111%	-11.7%
OCCn1cc(-c2cnc3nnn(Cc4ccc5ncccc5c4)c3n2)cn1	110%	1.03%
CC[C@@H](C)Nc1cc(C(=O)N[C@H]2C[C@H]3CC[C@@H](C2)N3c2ccc(C(=O)C3CC3)cn2)c(C)cc1C(N)=O	150%	18%
Cc1ccc([C@@H]2O[C@H](CO)[C@@H](O)[C@H](O)[C@H]2O)cc1Cc1ccc(-c2ccc(F)cc2)s1 [canagliflozin]	123%	-10.2%
Cc1cccc(Nc2ccccc2C(=O)O)c1C [mefenamic-acid]	111%	-1.23%
CN(C)C(=O)C(CCN1CCC(O)(c2ccc(Cl)cc2)CC1)(c1ccccc1)c1ccccc1 [Loperamide-hydrochloride]	106%	7.46%
CC(C)(C)c1cnc(CSc2cnc(NC(=O)C3CCNCC3)s2)o1	131%	66%
CN(C)[C@@H](CCOc1cccc2ccccc12)c1ccccc1 [Dapoxetine-hydrochloride(Priligy)]	115%	-13.2%
O=c1sn(-c2cccc3ccccc23)c(=O)n1Cc1ccccc1 [tideglusib]	101%	-0.264%

Compound	normalized SmoIP GFP fluorescence [1]	normalized SmoIP GFP fluorescence [2]
N#Cc1cc(CN2CCC(Nc3ncnc4sc(Cl)cc34)CC2)ccc1F	129%	-12.6%
CCOC(=O)[C@H](CCc1ccccc1)N[C@H]1CCCN2CCC[C@H](C(=O)O)N2C1=O [cilazapril-monohydrate-inhibace]	111%	6.28%
Nc1nc(N)c2nc(-c3ccccc3)c(N)nc2n1 [triamterene]	104%	-6.06%
CCc1c(C(=O)NCCc2ccc(N3CCCCC3)cc2)[nH]c2ccc(Cl)cc12	167%	-0.804%
CC(=O)Oc1ccccc1C(=O)O [aspirin-acetylsalicylic-acid]	101%	-6.51%
CCCOc1ccc(C(=O)OCCN(CC)CC)cc1N [proparacaine-hcl]	111%	-2.48%
CC(C)(CO)c1cc2cc(NC(=O)C3(c4ccc5c(c4)OC(F)(F)O5)CC3)c(F)cc2n1C[C@@H](O)CO	104%	-3.39%
COc1cc(-c2ncn(/C=C\C(=O)OC(C)C)n2)cc(C(F)(F)F)c1	98.3%	-0.889%
CC(C(O)c1ccc(O)cc1)N1CCC(Cc2ccccc2)CC1 (stereo unspecified) [ifenprodil-tartrate]	103%	-5.15%
CC[C@H](Nc1ncnc2[nH]cnc12)c1nc2cccc(F)c2c(=O)n1-c1ccccc1	126%	-12.7%
CC(C)c1cc(C(C)C)c(CC(=O)NS(=O)(=O)Oc2c(C(C)C)cccc2C(C)C)c(C(C)C)c1 [Avasimibe(CI-1011)]	111%	-15.8%
CC1=C(/C=C/C(C)=C/C=C/C(C)=C\C(=O)O)C(C)(C)CCC1 [Isotretinoin]	106%	-7.27%
CO[C@H]1C[C@@H]2CC[C@@H](C)[C@@](O)(O2)C(=O)C(=O)N2CCCC[C@H]2C(=O)O[C@H]([C@H](C)C[C@@H]2CC[C@@H](OCCO)[C@H](OC)C2)CC(=O)[C@H](C)/C=C(\C)[C@@H](O)[C@@H](OC)C(=O)[C@H](C)C[C@H](C)/C=C/C=C/C=C/1C [Everolimus(RAD001)]	32.9%	-10.1%
CC(=O)O[C@H]1CC[C@@]2(C)C(=CCC3C2CC[C@]2(C)C(c4cccnc4)=CCC32)C1 (stereo partly specified) [Abiraterone-Acetate-CB7630]	106%	-12.7%
C[C@@H]1CN(CC(=O)Nc2ccc3c(c2)Cc2cccc(-c4cc(=O)cc(N5CCOCC5)o4)c2S3)C[C@H](C)O1	147%	5.98%
COc1cc(NC(=O)c2ccc(-c3ccc(Cl)cc3)o2)cc(OC)c1	115%	-1.97%
Nc1nc(N)c2nc(-c3cccc(O)c3)cnc2n1	108%	-4.7%
O=C(O)C(O)Cc1ccc(O)c(O)c1 (stereo unspecified) [Sodium-Danshensu]	93.6%	-2.82%
Fc1ccc([C@@H]2CCNC[C@H]2COc2ccc3c(c2)OCO3)cc1 [paroxetine-hcl]	103%	0.588%
CNC(=O)CN1CCC(Oc2cc3c(Nc4cccc(Cl)c4F)ncnc3cc2OC)CC1	112%	-3.72%
CC(C)c1cc(C(=O)N2Cc3ccc(CN4CCN(C)CC4)cc3C2)c(O)cc1O	107%	13.8%
Cc1cnc(-c2cnc(NCCNc3ccc(C#N)cn3)nc2-c2ccc(Cl)cc2Cl)[nH]1	118%	-0.151%
O=c1cc(N2CCOCC2)oc2c(-c3ccccc3)cccc12	108%	-5.76%

Compound	normalized SmoIP GFP fluorescence [1]	normalized SmoIP GFP fluorescence [2]
CCN(CC)CCOc1ccc(/C(=C(\Cl)c2ccccc2)c2ccccc2)cc1 [Clomifene-citrate-Serophene]	139%	-11.6%
CCC(CC)CC1(C(=O)Nc2ccccc2SC(=O)C(C)C)CCCCC1 [dalcetrapib-jtt-705]	137%	-10.6%
COc1cc(Nc2c(C#N)cnc3cc(OCCCN4CCN(C)CC4)c(OC)cc23)c(Cl)cc1Cl [Bosutinib]	143%	9.08%
CC1(C)CCC(c2ccc(Cl)cc2)=C(CN2CCN(c3ccc(C(=O)NS(=O)(=O)c4ccc(N[C@H](CCN5CCOCC5)CSc5ccccc5)c(S(=O)(=O)C(F)(F)F)c4)cc3)CC2)C1	108%	20.1%
O=C(Oc1cc(S(=O)(=O)c2ccccc2)ccc1[N+](=O)[O-])c1ccc(Cl)cc1	146%	7.6%
CCOc1nc2cccc(C(=O)O)c2n1Cc1ccc(-c2ccccc2-c2noc(=O)[nH]2)cc1 [azilsartan-tak-536]	104%	-4.7%
CNC[C@H](O)c1cccc(O)c1 [Phenylephrine-hydrochloride]	108%	-14.9%
O=C(O)CC[C@H]1CC[C@@](c2cc(F)ccc2F)(S(=O)(=O)c2ccc(Cl)cc2)CC1	114%	2.32%
Fc1ccc(C(c2ccc(F)cc2)N2CCN(C/C=C/c3ccccc3)CC2)cc1 [flunarizine-dihydrochloride]	134%	6.74%
CN1CCC[C@@H]1CCO[C@](C)(c1ccccc1)c1ccc(Cl)cc1 [Clemastine-Fumarate]	104%	10.7%
CCCC(=O)OCOC(=O)C1=C(C)NC(C)=C(C(=O)OC)C1c1cccc(Cl)c1Cl (stereo unspecified) [cleviprex-clevidipine]	119%	-12.9%
CCN(c1cc(-c2ccc(CN3CCOCC3)cc2)cc(C(=O)NCc2c(C)cc(C)[nH]c2=O)c1C)C1CCOCC1	106%	-3.39%
COC1=C2C[C@@H](C)C[C@H](OC)[C@H](O)[C@@H](C)/C=C(\C)[C@H](OC(N)=O)[C@@H](OC)/C=C\C=C(/C)C(=O)NC(=CC1=O)C2=O [geldanamycin]	209%	46.6%
O=C1[C@H](Cc2ccc(O)cc2)N2C(=O)CCN(C(=O)NCc3ccccc3)[C@H]2CN1Cc1cccc2ccccc12	125%	-2.82%
Cc1cccc(-c2[nH]ncc2-c2ccc3ncccc3n2)n1 [repsox]	109%	-0.378%
CC(=O)O/N=C1\C(=O)N(Cc2cc(Cl)ccc2Cl)c2ccc(Cl)cc21	106%	-2.93%
Cc1ccc(S(=O)(=O)NC(=O)NN2CC3CCCC3C2)cc1 (stereo unspecified) [gliclazide-diamicron]	111%	-13.7%
C=C(C)[C@@H]1CC[C@]2(C(=O)O)CC[C@]3(C)[C@H](CC[C@@H]4[C@@]5(C)CC[C@H](O)C(C)(C)[C@@H]5CC[C@]43C)[C@@H]12 [betulinic-acid]	97%	-2.93%
CCc1nc(N)nc(N)c1-c1ccc(Cl)cc1 [Pyrimethamine]	101%	0.702%
CN1C(=O)C(Cc2c[nH]c3ccccc23)NC1=S (stereo unspecified) [necrostatin-1]	134%	-16.1%
Cc1c(C(=O)NN2CCCCC2)nn(-c2ccc(Cl)cc2Cl)c1-c1ccc(Cl)cc1	107%	2.46%
CNC(=O)c1ccc(N2C(=S)N(c3ccc(C#N)c(C(F)(F)F)c3)C(=O)C2(C)C)cc1F	113%	4.03%
